# In the supplement of paper PMC10498489:
# Out of some 2,300 compounds screened, about 330 (14%) showed activity. These entries were drawn from the full list. A number with no mark means an inactive call.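 How the source made its calls: active = median modified Z-score above 1.96; inactive = 1.96 or below.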
# Test system: HepG2 Srxn1-GFP reporter cells (+30 nM CDDO-Me)
# Assay: Srxn1-GFP intensity median modified Z-score relative to plate median; higher = stronger NRF2 / oxidative stress reporter activation, active = hit call of the paper
# Settings: 10 µM; exposure time: 24h
# Method in brief: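 Each value is the replicate median of a per-plate modified Z-score for GFP intensity in HepG2 Srxn1-GFP BAC reporter cells. The cells (20,000 per well, 96-well plates, three replicate plates) received compound at 10 μM together with an NRF2 activator at 30 nM for 24 h, in ≤0.1% DMSO. Cytoplasmic GFP was quantified per cell from confocal images of formaldehyde-fixed, Hoechst-stained cells, leaving out images with fewer than 100 cells, and scaling used 1.4826 × median absolute deviation.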
row,SMILES,Srxn1-GFP intensity median modified Z-score
1,Cc1cc(O)c(C=O)c2c1C(=O)Oc1c(C)c(O)c3c(O)oc(O)c3c1O2 [euspeclibcmpd2409],0.591
2,CC(=O)N1CCc2cc(C(=O)C(C)Sc3nnc4c(Cl)cc(Cl)cn34)ccc21 (stereo unspecified),1.9
3,CC(C)CCOc1ccc2[nH]c(-c3cc(NCCc4cn5c(n4)SCC5)ccn3)cc2c1,0.892
4,CC(NCCc1ccc(O)cc1)C(O)c1ccc(O)cc1 (stereo not drawn) [euspeclibcmpd402],0.107
5,CC(=CC(=O)OCCCCCCCCC(=O)O)C[C@@H]1OC[C@H](C[C@@H]2O[C@H]2[C@@H](C)[C@H](C)O)[C@@H](O)[C@H]1O [euspeclibcmpd851],0.838
6,Cc1ccc(Cl)c(Nc2ccccc2C(=O)O)c1Cl [euspeclibcmpd2058],0.0269
7,O=Cc1ccccc1O[C@@H]1O[C@H](CO)[C@H](O)[C@@H](O)[C@H]1O [euspeclibcmpd1574],0.476
8,COc1ccc2c(=O)ccoc2c1 [euspeclibcmpd1397],0.575
9,CC(C=CC1(O)C(C)=CC(=O)CC1(C)C)=CC(=O)O (stereo not drawn) [euspeclibcmpd1542],0.012
10,O=C(O)c1cc(O)c(=O)c2c(O)c(O)c(O)cc2c1 [euspeclibcmpd1713],-0.567
11,O=C(O)c1cc(N=Nc2ccc(S(=O)(=O)N=c3cccc[nH]3)cc2)ccc1O [euspeclibcmpd280],-0.614
12,CC(=O)O[C@H]1C[C@@H](OC(C)=O)C(C)(C)C2C[C@@H](O)[C@]3(C)C(CC[C@@]4(C)[C@H](c5ccoc5)OC(=O)C5O[C@]543)[C@]21C (stereo partly drawn) [euspeclibcmpd1544],0.39
13,Cc1cc(=O)oc2cc(O)c(O)cc12 [euspeclibcmpd1370],-0.517
14,COc1c(CC(=O)c2cc3c(cc2O)OC(C)(C)C(O)C3)ccc2c1C=CC(C)(C)O2 (stereo unspecified) [euspeclibcmpd1608],7.77 (active)
15,O=c1cc(-c2ccccc2)oc2ccc(O)cc12 [euspeclibcmpd1505],0.447
16,Cc1nnc(SC=C2CSC3C(NC(=O)Cn4cnnn4)C(=O)N3C2C(=O)O)s1 (stereo not drawn) [euspeclibcmpd2337],0.336
17,O=S(=O)(O)c1cc(I)c(O)c2ncccc12 [euspeclibcmpd2311],-0.435
18,CC1(C)C2CCC1(CS(=O)(=O)O)C(=O)C2=Cc1ccc(C=C2C(=O)C3(CS(=O)(=O)O)CCC2C3(C)C)cc1 [euspeclibcmpd1829],1.49
19,O=c1ccn([C@@H]2O[C@H](CO)[C@@H](O)[C@H]2O)c(=O)[nH]1 [euspeclibcmpd2258],-0.304
20,CC1(O)CCOC(=O)C1 (stereo unspecified) [euspeclibcmpd1666],-0.384
21,O=C(O)CCNC(=O)c1ccc(N=Nc2ccc(O)c(C(=O)O)c2)cc1 [euspeclibcmpd2245],-0.361
22,CC(C)(C)NCC(O)COc1cccc2c1CCCC2=O (stereo unspecified) [euspeclibcmpd764],-0.976
23,C[C@]12CCC3c4ccc(O)cc4CCC3C1CC[C@@H]2OC(=O)CCC1CCCC1 (stereo partly specified) [euspeclibcmpd116],-0.256
24,CC=C(C1=CC(=O)C(OC)=CC1=O)c1ccc(OC)cc1 [euspeclibcmpd1441],5.77 (active)

row,SMILES,Srxn1-GFP intensity median modified Z-score
1,CC(=O)OCC(=O)[C@@]1(O)[C@@H](C)CC2C3CC=C4CC(=O)C=C[C@]4(C)[C@@]3(F)[C@@H](O)C[C@@]21C (stereo partly specified) [euspeclibcmpd2268],0.239
2,COc1ccc2[nH]cc(CCNC(C)=O)c2c1 [euspeclibcmpd1720],-0.164
3,CCOC(=O)c1c(NC(=O)COC(=O)C(C)NC(N)=O)sc(C(C)=O)c1C (stereo unspecified),1.26
4,COc1cc(O)c(C(C)=O)c(OC)c1 [euspeclibcmpd1575],-0.474
5,O=C(N/N=C/c1ccc([N+](=O)[O-])o1)c1ccc(Br)cc1,4.87 (active)
6,COc1ccc(/C=C/C(=O)O)cc1OC [euspeclibcmpd2368],-0.475
7,CCN(CC)CCOc1ccc(/C(=C(\Cl)c2ccccc2)c2ccccc2)cc1 [euspeclibcmpd69],-1.55
8,CC[C@@H](CO)NCCN[C@@H](CC)CO [euspeclibcmpd120],-0.816
9,N=c1ncn([C@@H]2O[C@H](CO)[C@@H](O)[C@H]2O)c(=O)[nH]1 [euspeclibcmpd436],15.1 (active)
10,NCCCS(=O)(=O)O [euspeclibcmpd386],-0.0155
11,C=CCn1c(C(C)Oc2ccc(OCC)cc2)nnc1N1CCC(C(=O)OC)CC1 (stereo unspecified),1.58
12,CCCOc1ccccc1-c1nc(=O)c2[nH]nnc2[nH]1 [euspeclibcmpd2036],-0.165
13,O=[N+]([O-])c1ccc(O)c2ncccc12 [euspeclibcmpd1218],-0.363
14,O=C(C(=O)c1ccccc1)c1ccccc1,1.75
15,CC(=O)OCC(=O)[C@@]1(O)CCC2C3CC=C4CC(=O)C=CC4(C)C3[C@@H](O)C[C@@]21C (stereo partly specified) [euspeclibcmpd242],-0.458
16,CC[C@H]1OC(=O)C(C)[C@@H](O[C@H]2C[C@@](C)(OC)[C@@H](O)[C@H](C)O2)[C@H](C)[C@@H](O[C@@H]2O[C@H](C)C[C@H](N(C)C)[C@H]2O)[C@](C)(OC)CC(C)C(=O)C(C)[C@@H](O)[C@]1(C)O (stereo partly specified) [euspeclibcmpd669],1.56
17,Cc1cccc(N(C)C(=S)Oc2ccc3ccccc3c2)c1 [euspeclibcmpd299],8.23 (active)
18,Oc1c(Cl)cc(Cl)c2cccnc12 [euspeclibcmpd537],2.82 (active)
19,O=C1CC(c2ccc(O)cc2)Oc2ccccc21 (stereo not drawn) [euspeclibcmpd2144],-0.183
20,Oc1c(I)cc(I)c2cccnc12 [euspeclibcmpd2015],1.62
21,CC(C)=C1CNC(C(=O)O)C1CC(=O)O (stereo unspecified) [euspeclibcmpd2009],0.265
22,CC(=O)CC(c1ccccc1)c1c(O)c2ccccc2oc1=O (stereo unspecified) [euspeclibcmpd321],5.96 (active)
23,C=C[C@H]1C[N@]2CC[C@H]1C[C@@H]2[C@@H](O)c1ccnc2ccc(OC)cc12 [euspeclibcmpd2428],1.98 (active)
24,c1coc(CN=c2[nH]cnc3[nH]cnc23)c1 [euspeclibcmpd1534],0.144

row,SMILES,Srxn1-GFP intensity median modified Z-score
1,CC(C)c1nc(CN(C)C(=O)NC(C(=O)N[C@@H](Cc2ccccc2)C[C@H](O)[C@H](Cc2ccccc2)NC(=O)OCc2cncs2)C(C)C)cs1 (stereo partly specified) [euspeclibcmpd486],0.333
2,Cc1cccc(N=c2cc[nH]cc2S(=O)(=O)NC(=O)NC(C)C)c1 [euspeclibcmpd2184],0
3,O=c1cc(-c2ccccc2)oc2cccc(O)c12 [euspeclibcmpd2071],-0.0825
4,CCc1nn(CCCN2CCN(c3cccc(Cl)c3)CC2)c(=O)n1CCOc1ccccc1 [euspeclibcmpd461],8.98 (active)
5,NN=c1[nH]ncc2ccccc12 [euspeclibcmpd806],-0.328
6,CCCCCCCCCCCCCCCCC(C(=O)O)C(O)(CC(=O)O)C(=O)O (stereo not drawn) [euspeclibcmpd1735],3.83 (active)
7,C/C(=C\CO)CC[C@H](C)CCC[C@H](C)CCCC(C)C [euspeclibcmpd1621],-0.0936
8,Oc1ccc(Cl)c2cccnc12 [euspeclibcmpd72],-1.02
9,CN(C)C1C(=O)C(C(=O)NCN2CCCC2)C(=O)C2(O)C(=O)C3C(=O)c4c(O)cccc4C(C)(O)C3CC12 (stereo unspecified) [euspeclibcmpd1955],-0.368
10,CCN(CC)CCNC(=O)c1cc(S(C)(=O)=O)ccc1OC [euspeclibcmpd525],-0.717
11,COc1ccc(/C=C2/COc3ccc(Br)cc3C2=O)cc1O,1.17
12,Cc1ccc2c(Br)cc(Br)c(OC(=O)c3ccccc3)c2n1 [euspeclibcmpd2181],2.44 (active)
13,Cc1ccc(-c2nc(CSc3nc(C)c(C)n3CC3CCCO3)co2)c(C)c1 (stereo unspecified),1.14
14,C[C@H](CCC(=O)O)[C@H]1CCC2C3C(CC[C@@]21C)[C@@]1(C)CC[C@@H](O)C[C@H]1C[C@@H]3O (stereo partly specified) [euspeclibcmpd2109],-0.352
15,CC(C)(C)NC[C@@H](O)COc1nsnc1N1CCOCC1 [euspeclibcmpd295],-0.119
16,COc1cc(OC)c2c(=O)c(-c3ccc4c(c3)OCO4)coc2c1 [euspeclibcmpd1964],0.515
17,C[C@@H](COc1ccccc1)N[C@H](C)[C@H](O)c1ccc(O)cc1 [euspeclibcmpd167],4.4 (active)
18,CN(C)CC/C=C1\c2ccccc2Sc2ccc(Cl)cc21 [euspeclibcmpd538],-1.04
19,CN1C(CC(=O)c2ccccc2)CCCC1CC(O)c1ccccc1 (stereo not drawn) [euspeclibcmpd1050],-0.349
20,COCCn1nc(C(=O)NC(C)c2cccc(Cl)c2)ccc1=O (stereo unspecified),1.38
21,CC1(C)CCC[C@]2(C)[C@H]3CC(=O)O[C@]3(C)CC[C@@H]12 [euspeclibcmpd1513],11.6 (active)
22,CCCC(NC(C)C(=O)N1C(C(=O)O)C[C@@H]2CCCC[C@@H]21)C(=O)OCC (stereo partly specified) [euspeclibcmpd721],-0.404
23,C[C@H]1CC2C3CC=C4CC(=O)C=C[C@]4(C)[C@@]3(F)[C@@H](O)C[C@]2(C)[C@@]1(O)C(=O)COP(=O)(O)O (stereo partly drawn) [euspeclibcmpd2288],-0.294
